Rows were chosen to be rich in hits. Some 3% of all compounds tested hit in one or more screens of this group.
Vif inh: HIV Vif self-association inhibitors, primary screen, imaging, HEK293T, single point; HEK293T cells, Vif self-association by quenched fluorescence, 24 h; inhibition, % at 7.49 µM; 0.35% of 340,000 active; AID 602346, 2012; in the data active = inhibition above about 50%, passing the limit was not always enough; inconclusive = no clear call, values can overlap the other calls; inactive = below about 31%
esBAF inh: Bmi1 luciferase reporter increase in mESCs, primary screen, esBAF inhibitor project, mouse ES cells, Bmi1 luciferase knock-in, single point; 2% of 350,000 active; reporter increase, % at 12.5 µM; 24 h; 100% = twice the neutral-well signal; in the data active = activation above about 40%; inconclusive = no clear call, values can overlap the other calls;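 note: 0% = median of the plate's neutral control wells and 100% = double that signal; a rise in the Bmi1 reporter signal indicates esBAF inhibition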
Wnt act: Wnt/beta-catenin pathway activators, primary screen, cell-based, plate reader, single point. 1.2% of 300,000 active. AID 743398, 2014. Wnt/beta-catenin reporter cell assay, activator. activation, % at 9.35 µM; in the data active = activation above about 30%, passing the limit was not always enough; inconclusive = no clear call, values can overlap the other calls;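 note: 0% = neutral control wells and 100% = positive control wells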
PfHsp90 yeast 2: growth inhibition of PfHsp90-expressing yeast, primary screen, antimalarial PfHsp90 inhibitor project, S. cerevisiae, BacTiter-Glo luminescence, single point, set 2 | BacTiter-Glo ATP, 48 h; yeast lacking PDR1 and PDR3 efflux regulators | inhibition, % at 9.4 µM | 0.32% of 310,000 active | AID 504621, 2011;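 active = every replicate shows inhibition above about 80%, whatever the replicate mean, limit read from the data; inconclusive = mean inhibition reaches the set limit but some replicate falls short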;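 note: 0% = DMSO neutral controls and 100% = 20 µM radicicol positive controls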
Glyco luc inh: increase of ERlucT glycosylation luciferase signal, primary screen, N-linked glycosylation inhibitor project, D54 ERlucT cells, luminescence, set 2 | D54 ERlucT glycosylation luciferase reporter, 24 h; percent of 100 nM tunicamycin response | reporter increase, % at 12.5 µM | 0.23% of 360,000 active | AID 588692, 2011;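 active = mean luciferase reporter signal, scaled so untreated is 0 and the glycosylation-blocking control 100, at or above a set limit in every replicate; inconclusive = mean reaches the limit but not every replicate does; inactive = mean below the limit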;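 note: luciferase carries N-glycosylation sites so blocking glycosylation raises the light; 0% = median of neutral control wells and 100% = median of 100 nM tunicamycin wells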
MITF act: activators of MITF-driven TRPM1 promoter reporter, primary screen, cell-based, SK-MEL-5, luciferase, single point; SK-MEL-5 TRPM1-promoter luciferase, 24 h; % of positive control, neutral wells = 0; activation, % at 12.5 µM; 0.75% of 300,000 active; AID 588334, 2011;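 active = mean activation of at least 80% with every replicate also reaching 80%; inconclusive = mean reaches 80% but some replicate falls short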;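 note: 0% = neutral control wells and 100% = parthenolide positive control wells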
* = called active by the depositor; i = inactive; ? = inconclusive; . = no result shown.

SMILES	Vif inh	esBAF inh	Wnt act	PfHsp90 yeast 2	Glyco luc inh	MITF act
CCC(=O)NC(=S)Nc1ccc(NC(=O)c2ccc(Br)o2)cc1	-6	69*	-3	.	-2	5
COc1ccc2nc(NC(=O)CCNC(=O)c3ccco3)sc2c1	-1	45*	42*	23	9	110*
Clc1ccc(/C=N/Nc2nnc(Cl)c3ccccc23)cc1	-6	90*	11	-11	2	39
CC(C)c1ccc(NC(=O)[C@@H]2CCC(=O)N2C2OC(=O)c3ccccc32)cc1 (stereo not given in full)	-1	56*	0	-12	2	46
Cc1ccc(C(=O)Nc2cccc(-c3ccc(N4CCOCC4)nn3)c2)cc1C	2	.	29	24	-8	76
Cc1nn(-c2ccccc2)c(C)c1C(=O)NCCc1ccccc1	-16	24	-4	-13	-2	88*
Cc1ccccc1Cn1c(O)c(N=NC(=S)Nc2ccccc2F)c2ccccc21	6	.	-1	-14	2	-16
Cc1ccc(Cl)c(OCC(=O)Nc2cccnc2)c1	.	34	27	11	-3	101*
COc1ccc(Oc2ccccc2C#N)cc1	2	.	0	-6	-1	11
CC(C)(C)C(=O)O/N=C(\N)c1ccc(-c2csnn2)cc1	0	84*	53*	15	-3	106*
CCc1nnc(NC(=O)CCN(c2cc(C)cc(C)c2)S(=O)(=O)c2ccc(Cl)cc2)s1	3	.	-5	3	1	-13
C[C@H](CO)N1C[C@H](C)[C@@H](CN(C)C(=O)Nc2ccc(C(F)(F)F)cc2)OCCCC[C@H](C)Oc2ccc(NS(=O)(=O)c3ccc(Cl)cc3)cc2C1=O	.	5	.	.	.	.
COc1ccc(N/C=C2/Sc3ccccc3NC2=O)cc1	-6	53*	-1	-14	-1	47
COC(=O)C1=C(C)N(Cc2ccc(C(F)(F)F)cc2)C(=NCc2ccccc2C(F)(F)F)NC1c1ccc(F)cc1 (stereo not given)	.	.	-30	.	.	.
CCn1c(=O)cc(SCC(=O)N2CCCCC2)c2ccccc21	5	-6	.	14	14	-2
CSc1ccccc1OCc1cc(C(=O)NCc2ccc(C)s2)no1	-3	-5	0	2	0	36
COc1ccc(Cc2nc3ccc(C(=O)N(C)Cc4nccs4)cc3o2)cc1OC	-7	-2	-2	18	0	-8
COc1cc(C(=S)N2CCCC2)ccc1OCc1ccc(C)cc1	5	47*	9	-2	-1	66
C#CC[N+](C)(C)CCCCCCCCCCCC	-16	.	-7	13	144*	-70
Cc1ccnc(SCc2cc(=O)c(OC(=O)c3ccc(Br)o3)co2)n1	-6	.	51*	10	1	0
CNc1nc(C)c(C(=O)OCc2ccccc2)s1	16	75*	14	.	-5	.
O=C(CN1CCC(N2CCCCC2)CC1)N1CCCc2ccccc21	3	-8	-4	6	-3	2
COc1ccc(C(=O)CC2OC(=O)c3c2ccc(OC)c3OC)cc1 (stereo not given)	11	2	2	-1	4	-3
CCOCCCNC1=C(Cl)C(=O)c2ccccc2C1=O	-1	.	22	107*	9	.
Cc1ccc(-c2nc3ccccc3[nH]2)cc1NC(=O)/C=C/c1ccco1	5	23	.	.	-2	44
SMILES	Vif inh	esBAF inh	Wnt act	PfHsp90 yeast 2	Glyco luc inh	MITF act
O=c1[nH]c(=S)[nH]c2c1C(c1ccc(F)cc1)OC(CCC(F)(F)F)C2 (stereo not given)	.	-9	4	.	0	.
COc1ccc(-n2c(-c3ccc(Cl)cc3)c[n+]3c2CCc2ccccc2-3)cc1	-11	-83	-2	-4	4	-44
O=C(/C=C/Nc1cccc(O)c1)c1ccccc1	.	-7	48*	4	-18	4
CCC(C)(C)C1CCc2[nH]nc(C(=O)NN)c2C1 (stereo not given)	4	.	-5	11	-3	.
CC1=NN(C(N)=S)C(=O)C1N=Nc1cccc(C)c1 (stereo not given)	-8	67*	25	-29	2	50
CCOC(=O)CSc1nc2c(cnn2-c2ccc(C)cc2)c(=O)[nH]1	.	-14	-2	-9	2	-1
CCCC1=[N+](CC)CCn2c(C)ccc21	-3	-9	.	4	1	-6
Cc1ccc(-c2cn3nc(C)c(C)nc3n2)cc1	2	-74	.	66	-19	-63
O=C1Cn2c(nc3ccccc32)-c2ccccc2N1	-6	13	.	-12	1	4
CCOC(=O)/C(C#N)=C(C)/C=C1\Sc2ccccc2N1CC	i	67*	17	-7	-3	58
COc1ccc2c(c1OC)C(=O)N(c1cccc(C(F)(F)F)c1)C2	-3	46*	.	3	-3	121*
COc1ccc(C)c2sc(=NC(=O)c3ccc(C(C)=O)cc3)n(C)c12	-3	.	22	-11	-12	?
O=C(COC(=O)CCC(=O)c1ccc(F)cc1)Nc1cccc(S(=O)(=O)N2CCCC2)c1	6	.	1	-19	-1	15
COc1ccc(C(=O)NCCNc2ccccc2[N+](=O)[O-])cc1	5	74*	-3	-34	-8	66
COc1ccc(C2=CC3=C(Br)C(=O)C(C)(O)C(=O)C3=CO2)cc1 (stereo not given)	5	-7	.	107*	3	6
C[C@@H]1CN([C@H](C)CO)S(=O)(=O)c2ccc(C#Cc3ccncc3)cc2O[C@H]1CN(C)C(=O)c1ccncc1	.	18	.	.	.	.
O=C(COc1ccc(C(=O)O)cc1)Nc1cccc(C(F)(F)F)c1	5	1	-4	.	3	10
COc1cc(OC)cc(-c2cc3ncccc3cn2)c1	-6	30	11	-20	1	14
Cc1cccc(NC(=O)Nc2ccc3c(c2)N(C)C(=O)CS3)n1	-1	49*	7	-10	15	91*
O=[N+]([O-])c1cc([N+](=O)[O-])c(Oc2c(Cl)cccc2Cl)cc1NN1CCCCC1	-7	-6	-1	-15	-3	-7
CCOC(=O)C1=NN(c2ccc(Cl)cc2)C(=O)C1	-4	.	65*	3	-3	145*
COCCCNC(=O)c1c(NC(=O)c2cccs2)sc2c1CCCC2	-7	-3	-7	0	-2	.
